This is part of a sample that, as a whole, favours compounds with a hit. Of some 83,000 tested, about 20% had one in any assay.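 The test compound was applied at a single concentration to cells in 96-well plates for 48 hours, and percent growth was recorded.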 Unmarked numbers belong to inactive results. The source made the active and inactive calls. Rule for the calls: active = growth percent below 10; inactive = the rest.
Legend:
Experiment in all cases: NCI-60 one-dose screen, 48 h (100 = growth as untreated, 0 = no growth, -100 = all killed)
Settings in all cases: 10 µM unless noted
T-47D breast = tested on: T-47D breast
BT-549 breast = tested on: BT-549 breast
MDA-MB-435 melanoma = tested on: MDA-MB-435 melanoma
SW-620 colon = tested on: SW-620 colon
MCF7 breast = tested on: MCF7 breast
HCT-116 colon = tested on: HCT-116 colon
HCC-2998 colon = tested on: HCC-2998 colon
KM12 colon = tested on: KM12 colon

| Compound | growth (T-47D breast) | growth (BT-549 breast) | growth (MDA-MB-435 melanoma) | growth (SW-620 colon) | growth (MCF7 breast) | growth (HCT-116 colon) | growth (HCC-2998 colon) | growth (KM12 colon) |
| --- | --- | --- | --- | --- | --- | --- | --- | --- |
| Cc1nc2sc(C(=O)Nc3cccc(Cl)c3C)c(N)c2cc1C(=O)/C=C/c1ccccc1 | 21.2% | -35.7% (active) | -26.3% (active) | -21.8% (active) | 3% (active) | -35.6% (active) | -83.2% (active) | -16.7% (active) |
| COc1ccc(C2CC(c3ccccc3)=NN2C(=O)c2cc(OC)c(OC)c(OC)c2)cc1O (stereo not drawn) | 70.9% | 39.7% | -7.61% (active) | 32.1% | 20.3% | 13.8% | -1.27% (active) | 26.3% |
| [N-]=[N+]=NCC1OC(n2cnc3c(NC(=O)Nc4ccccc4)ncnc32)C2OC(=O)CC12 (stereo not drawn) | 103% | 104% | 109% | 105% | 92.3% | 101% | 107% | 106% |
| Cc1ncc(C(=O)Nc2ccc(CN3CCN(C)CC3)c(C(F)(F)F)c2)cc1C#Cc1cnc(N)c2ccc(C#N)cc12 | 19% | 43.5% | -28.4% (active) | 6.41% (active) | 11.5% | -19.9% (active) | 34.1% | 3.87% (active) |
| COCC(=O)Oc1cc(-c2ccc(C)cc2C)c(OC(=O)COC)c(-c2ccc(C)cc2C)c1 | 43.7% | 56.6% | 59.6% | 43.2% | 41% | 17.7% | 88% | 44.8% |
| COc1ccc2cc(-c3nc4ccc(C)cn4c3NCc3ccco3)c(=O)[nH]c2c1 | 47.1% | 66.1% | 86.8% | 87.1% | 74.1% | 57.5% | 95.6% | 77.7% |
| C[C@@H]1NC(=O)[C@H](Cc2ccccc2)N(Cc2cccnc2)C1=O | 94.6% | 73.2% | 104% | 97.2% | 91.5% | 71% | 106% | 103% |
| O=C1CCCCN1c1ccc(C2=NCCCN2)cc1 | 57.8% | 89.6% | 96.9% | 85.7% | 84.2% | 92.1% | 109% | 90% |
| CN1C(=O)/C(=C/c2ccc(C(=O)Nc3ncc(Cc4cc(Cl)ccc4Cl)s3)cc2)SC1=S | 59.8% | 85.2% | 5.7% (active) | 62.8% | 67.4% | 60.9% | 83.1% | 49.8% |
| O=CCCCOCc1ccccc1 | 102% | 103% | 107% | 100% | 91.7% | 105% | 94.2% | 102% |
| CCCCCc1ccc(S(=O)(=O)Nc2cc(-c3csc(NC(C)=O)n3)ccc2N2CCN(C)CC2)cc1 | 58.8% | 63.9% | -45.4% (active) | -25.9% (active) | 9.36% (active) | 3.98% (active) | -26.9% (active) | 74.1% |
| CN1C(=O)/C(=C/c2ccc(C(=O)Nc3ncc(Cc4cccc(C(F)(F)F)c4)s3)cc2)SC1=S | 30% | 47.3% | -27.2% (active) | 38.2% | 30.4% | 43.7% | 49.6% | 28% |
| O=C(/C=C/c1cccc(Oc2ccccc2)c1)c1ccc(Nc2nc(Nc3ccc(F)cc3)nc(Nc3ccc(Cl)cc3)n2)cc1 | 95.4% | 104% | 112% | 104% | 89.6% | 95.1% | 67.1% | 105% |
| O=C(Nc1cc(Cl)ccc1O)c1ccccc1Nc1ccnc(C(F)(F)F)c1 | 0.662% (active) | 33.2% | 29.1% | 15% | 8.95% (active) | 2.14% (active) | 3.95% (active) | 7.26% (active) |
| CCn1cc(Cc2cc(C(=O)Nc3cc4cc(OC)c(OC)cc4c(C)n3)ccc2Cl)cn1 | 19.8% | 17.3% | 2.12% (active) | 38.3% | 18.5% | 10.3% | 65.1% | 37.7% |
| COC12C=C/C(=C(/C(=O)OCc3cncnc3)C(=O)CCCCCCCCC3(OC)C=C/C(=C(/C(=O)OCc4cncnc4)C(=O)CCCCCCCC1)O3)O2 | 10.2% | -10.2% (active) | -49.8% (active) | 4.94% (active) | 3.84% (active) | -63.8% (active) | -77.5% (active) | -89.2% (active) |

| Compound | growth (T-47D breast) | growth (BT-549 breast) | growth (MDA-MB-435 melanoma) | growth (SW-620 colon) | growth (MCF7 breast) | growth (HCT-116 colon) | growth (HCC-2998 colon) | growth (KM12 colon) |
| --- | --- | --- | --- | --- | --- | --- | --- | --- |
| Brc1ccc(Nc2nc(Nc3cnc4ccccc4c3)c3[nH]cnc3n2)cc1 | 52.8% | 48.6% | 96.3% | 91.9% | 58% | 55% | 103% | 88.8% |
| CCOC(=O)C1=C(c2ccccc2)N=C2N(c3ccccc3)N=C(C(C)=O)N2C1c1ccc(F)cc1 (stereo not drawn) | 98.8% | 101% | 102% | 99.9% | 95.1% | 97.8% | 115% | 97.6% |
| COc1ccc2cc(C(=O)N3CCC([C@@H](C)C(=O)NCc4ccc5c(c4)OCO5)CC3)[nH]c2c1 | 17.3% [50 µM] | 16% [50 µM] | 65.9% [50 µM] | 103% [50 µM] | 46.8% [50 µM] | 33.6% [50 µM] | 83% [50 µM] | 79.1% [50 µM] |
| C[C@@H]1CN(c2cnc(C(=O)Nc3cc(F)cc4cccnc34)cn2)C[C@H](C)N1 | 30% | 102% | 97% | 46.2% | 9.07% (active) | 13.1% | 91.7% | 83.4% |
| Cc1c2ncccc2nc2[nH]c3ccc(OCCN(C)C)cc3c12 | 32.3% | 63.2% | 36.8% | 17.3% | 3.49% (active) | 12.6% | 53.3% | 20.9% |
| O=C(NC1CCC(Br)CC1)C1CCCC(S(=O)(=O)NC2CCCCC2)C1 (stereo not drawn) | -9.71% [25 µM] (active) | 21.6% [25 µM] | 14.4% [25 µM] | 31.2% [25 µM] | 6.38% [25 µM] (active) | 17% [25 µM] | 24.6% [25 µM] | 16.9% [25 µM] |
| O=C(/C=C/c1ccccc1)N(C1CCCCC1)C1CCCCC1 | 69.2% | 77.3% | 99% | 92.4% | 88.4% | 57.6% | 92.4% | 95.1% |
| OC1(c2ccccc2)c2ccccc2N(c2ccccc2)c2ccc(Cl)cc21 (stereo not drawn) | -85.1% (active) | -78.7% (active) | -81.5% (active) | -85.7% (active) | -88% (active) | -85.9% (active) | -90.1% (active) | -87.6% (active) |
| Cc1nc([P+](c2ccccc2)(c2ccccc2)c2ccccc2)c(N2CCCCC2)o1 | -0.433% (active) | 20% | 21.3% | 37% | 10.9% | 10.9% | 31.6% | 10.1% |
| CC/C(=C(\c1ccc(Cl)cc1)c1ccc(OCCN2CCCCC2)cc1)c1ccc(O)cc1 | 4.66% (active) | 58.3% | 2.07% (active) | -35.7% (active) | 3.41% (active) | -56.5% (active) | 37.5% | 17.5% |
| COc1cccc(-c2cn3nc(-c4cn(C)c5ccccc45)sc3n2)c1 | 89.9% | 102% | 36.5% | 89.7% | 79.5% | 91.7% | 93.5% | 72.6% |
| CC(C)=CC(=O)N[C@H]1CC[C@]2(C)C3CC[C@]4(C)C(C(C)N(C)C)=CCC4C3CCC2[C@H]1O (stereo partly drawn) | 38.6% | 54.4% | -33.8% (active) | -23.5% (active) | 11.4% | 2.25% (active) | 35.8% | 23.2% |
| CCCCCCCCCCOC(=O)c1nn(C(C)=O)c2cc(C)c(C)cc12 | 99.7% | 90.5% | 100% | 97.3% | 94% | 75.4% | 105% | 104% |
| CC(C)n1c2ccc(Br)cc2c2c3c(c4c5ccccc5ccc4c21)C(=O)NC3=O | 63.3% | 95.9% | 92.4% | 101% | 86.2% | 85.2% | 103% | 52.7% |
| C=C1C(=O)O[C@H]2[C@H]1CC/C(COC(=O)NCc1ccc(Cn3c(=O)sn(-c4ccccc4)c3=O)cc1)=C\CC[C@@]1(C)O[C@@H]21 | 57.7% | 51.3% | 33.4% | -13% (active) | 15.4% | 5.85% (active) | 75.2% | 96.8% |

From PubChem BioAssay (NCI)
